Assay outcomes as filed in PubChem BioAssay.
RORgamma inh: inhibitors of mouse ROR gamma transcriptional activity; Drosophila S2 Gal4-RORgamma UAS-luciferase reporter, 20 h; Potency, µM (highest dose often 53.6 µM), for the others: at the highest dose activity change, negative = inhibition, usual class: inhibitors; AID 2551; 310,000 tested, 5.4% active; note: % is set by controls: 0 for no effect and ±100 for the full control effect; nearly all actives have a fitted effect of over 60% in size
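Stably transfected Drosophila Schneider cells are the test system, with ROR gamma fused to Gal4 and luciferase under UAS control; luminescence is read after 20 hr of 700 uM copper sulfate induction at ambient temperature.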
GLP-1R agonist: activates the human GLP-1 receptor. Potency, µM (series often up to 45.6 µM), for inactives: at the highest dose activation, usual class: activators. P43220. HEK293 GLP-1R CRE-luciferase, luminescence, 4-6 h; cells express a hypersensitive GLP-1R form. AID 624172. 380,000 tested, 0.007% active; note: % of control where 0% means no effect
Target sequence (P43220 whole entry, looked up): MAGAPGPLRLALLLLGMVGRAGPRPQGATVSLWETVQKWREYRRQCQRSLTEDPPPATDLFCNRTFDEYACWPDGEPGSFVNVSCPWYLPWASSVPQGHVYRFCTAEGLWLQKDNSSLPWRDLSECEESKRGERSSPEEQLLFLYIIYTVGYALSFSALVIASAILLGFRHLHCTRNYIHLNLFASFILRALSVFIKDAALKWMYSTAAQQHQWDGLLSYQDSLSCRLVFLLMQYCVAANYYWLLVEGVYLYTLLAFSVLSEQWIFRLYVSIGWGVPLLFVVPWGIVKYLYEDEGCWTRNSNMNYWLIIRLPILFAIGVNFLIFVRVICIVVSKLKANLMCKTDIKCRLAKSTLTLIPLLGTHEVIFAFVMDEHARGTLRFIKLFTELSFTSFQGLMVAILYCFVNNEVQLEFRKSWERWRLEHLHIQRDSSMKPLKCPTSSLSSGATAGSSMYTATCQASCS
Gal4-VP16 FLuc: counter-screen for ROR gamma inhibitors: Gal4-VP16 reporter | Drosophila S2 Gal4-VP16 UAS-luciferase, luminescence, 20 h | Potency, µM (highest dose often 53.6 µM), inactives show at the top dose activity, negative = inhibition, hits mostly inhibitors | 310,000 tested, 3.5% active;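 note: Gal4-VP16 expression switched on by copper sulfate through the metallothionein promoter; % is set by controls: 0 for no effect and ±100 for the full control effect; nearly all actives have a fitted effect of over 50% in size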
HEK293 tox: cytotoxicity counter-screen for GLP-1 receptor inverse agonists. AID 624418. 410,000 tested, 0.13% active. Potency, µM (highest dose often 38.3 µM), without a hit: at the top dose activity change, negative = inhibition, actives largely listed as inhibitors. HEK293 cAMP-luciferase reporter cells, luminescence, 24 h;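 note: loss of luciferase light is scored as toxicity; % is set by controls: 0 for no effect and ±100 for the full control effect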
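Here, cytotoxicity is scored as loss of luminescence. The MLSMR collection was tested on cells seeded in medium containing 10% Nu serum, with a 24 hr compound exposure preceded by 12 hours of culture.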
GLP1R inv ag: inverse agonists of human GLP-1 receptor; P43220; HEK293 GLP-1R CRE-luciferase, luminescence, 24 h; GLP-1R form is constitutively active; Potency, µM (series often up to 38.3 µM), without a hit: at the top dose activity change, negative = inhibition, actives largely listed as inhibitors; 410,000 tested, 1.6% active; AID 624417; note: % is set by controls: 0 for no effect and ±100 for the full control effect; nearly all actives have a fitted effect of over 55% in size
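Seeding at 200 cells/uL, 12 h culture, 24 hr compound treatment, then luciferase reagent and a luminescence read; cells are HEK293 stably expressing a constitutively active GLP-1R plus cAMP-responsive luciferase.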
Numbers without * were called inactive; ? = inconclusive; . = no result given; [ ] = remark or other dose. Only some compounds are listed: those with a hit (about 5.9% of all), similar ones and a draw of the others. Calls come from the whole dose curve; as a rule, active = well fitted curve in the direction sought with a large enough effect; inconclusive = small, poorly fitted or top-dose-only effect, or another doubt; inactive = no such curve, though single readings can be large; an effect the other way counts as inactive or inconclusive. Potency is the fitted concentration of half-maximal effect.

SMILES | RORgamma inh | GLP-1R agonist | Gal4-VP16 FLuc | HEK293 tox | GLP1R inv ag
CCn1c(/C=C/c2c[nH]c3ccccc23)nc2ccccc2c1=O | 19.9% | 7.5% | ? | 13.5% | 0.6%
CCOc1ccc(CNC(=S)Nc2ccccc2)cc1Cl | 5.62µM* | 6.0% | 5.62µM* | -26.7% | ?
CCCOc1ccc(-c2c(C(=O)N/N=C/c3ccc(OC)cc3)nnn2-c2nonc2N)cc1 | 15.8µM* | -0.5% | ? | ? | ?
COc1cc(C=O)ccc1OCc1cccc(Br)c1 | ? | 4.2% | ? | 4.7% | 0.4%
O=S(=O)(c1cccc(F)c1)N1CCc2sccc2C1c1ccc(OC(F)(F)F)cc1 (stereo unspecified) | 16.8% | -1.3% | -7.0% | -2.0% | 7.94µM*
CO[C@@H]1[C@@H](OC2OC(C)C(OC3CC(C)(O)C(O)C(C)O3)C(N(C)C)C2O)[C@@H](CC=O)C[C@@H](C)[C@@H](OC2CCC(N(C)C)C(C)O2)/C=C/C=C/C[C@@H](C)OC(=O)C[C@H]1OC(C)=O (stereo partly specified) | . | -3.2% | . | . | .
Cc1ccc(S(=O)(=O)Nc2nc(-c3ccccc3)cs2)cc1 | -38.7% | -17.4% | 3.4% | 13.2% | -24.2%
Cc1ccc(S(=O)Cc2ccc(C(=O)NC3CCCCCC3)o2)cc1 (stereo unspecified) | . | 0.5% | . | -5.0% | -7.0%
Cc1ccc(C(=O)CC(=O)c2ccccc2C)c(O)c1 | 3.55µM* | 4.9% | 5.62µM* | 31.8% | ?
CCN(c1ccccc1)S(=O)(=O)c1ccc(NC(=O)c2nc(SC(C)C)ncc2Cl)cc1 | . | . | . | 2.4% | ?
S=c1[nH]nc(CSc2nc3ccccc3s2)n1C1CCCCC1 | 0.199µM* | -11.2% | 1.26µM* | 10.7% | ?
O=C(Nc1ccc(N2CCOCC2)cc1)c1ccc([N+](=O)[O-])o1 | 11.2µM* | 2.3% | ? | -10.5% | 9.6%
Cc1ccc(C)c(SCC(=O)NC(=O)NC2CCCC2)c1 | . | -4.4% | . | 2.4% | 11.2µM*
CCc1ccc(OCC(=O)NC(=S)Nc2ccc(F)cc2)c(Br)c1 | -38.3% | -3.8% | -11.2% | -7.3% | -17.1%
CC1CC(C)CN(C(=O)CCNC(=O)c2ccccc2Cl)C1 (stereo unspecified) | 15.8µM* | -6.8% | ? | 6.8% | 0.1%
CCOC(=O)C1CCN(Cc2cn3c(-c4ccc(OC)cc4)nnc3s2)CC1 | . | 2.8% | . | -9.6% | 1.0%
COc1ccccc1C(=O)Nc1cccc(C(=O)OCc2cc(=O)n3nc(C4CC4)sc3n2)c1 | . | . | . | -1.7% | 22.6%
CCSc1cc(N2CC(C)OC(C)C2)nc(-c2ccccc2Cl)n1 (stereo unspecified) | -17.9% | 18.0% | 6.9% | 7.0% | 10µM*
CC(=O)Nc1nc2ccccc2n1CCOc1ccccc1 | -20.1% | -0.2% | -7.4% | -14.5% | -20.8%
Cc1ccc2scc(N3CCCCC3)c(=O)c2c1 | . | . | . | -0.9% | 9.8%
O=C(NN=C1CCN(Cc2ccccc2)CC1)c1cc(Br)ccc1O | 3.55µM* | -2.5% | ? | -4.6% | 6.0%
CCN1C(=O)[C@@H]2[C@H]3C(=CC[C@@H]2C1=O)C1(OCCCO1)[C@H]1O[C@@H]1[C@H]3O | 14.6%[10 µM] | . | 10.0%[10 µM] | . | .
Nc1nc(-c2nn(Cc3ccccc3F)c3ncccc23)ncc1C1CC1 | 1.78µM* | . | 12.6µM* | . | .
CN=c1scc(C)n1/N=C/c1ccc(O)cc1O | 0.631µM* | -27.7% | 1.26µM* | -1.5% | -13.3%
COc1cc(/C=N/NC(=O)c2ccc(Cl)cc2)ccc1OCC(=O)N1CC(C)OC(C)C1 (stereo unspecified) | 17.5% | 6.7% | -0.7% | 15.0% | -7.4%
SMILES | RORgamma inh | GLP-1R agonist | Gal4-VP16 FLuc | HEK293 tox | GLP1R inv ag
COCCN(CCOC)S(=O)(=O)c1ccc(C(=O)Nc2nnc(C3CC3)o2)cc1 | 4.47µM* | -7.0% | 3.55µM* | -1.1% | 3.2%
Cc1cccc(NC(=S)NC2CC3CCCC(C2)N3Cc2ccccc2)c1C (stereo unspecified) | 14.1µM* | 21.2% | ? | -27.9% | ?
O=C(Nc1ccncc1)C1COc2ccccc2O1 (stereo unspecified) | 9.4% | -0.2% | ? | -9.0% | 12.0%
Cc1ccc(NC(=O)c2nnn(-c3ccc4c(c3)OCCO4)c2N)cc1 | -23.4% | -1.4% | 2.7% | -0.3% | ?
COC(=O)C1C(=O)C2=C(CC1C)NC(C)=C(C(=O)OC1CCCCC1)C2c1ccc(N(C)C)cc1 (stereo unspecified) | ? | 0.3% | -10.5% | -16.0% | 10µM*
CN(C)CCN(C(=O)c1ccc2ccccc2c1)c1nc2ccc(F)cc2s1 | 3.6% | -1.5% | -8.5% | -16.5% | -15.6%
C/C(=N\Nc1cccc2cccnc12)c1ccccc1O | ? | 12.5% | -11.4% | 6.2% | 5.3%
N#CC(C#N)=Cc1ccc(OC(=O)c2ccccn2)cc1 | 12.6µM* | 0.3% | -25.1% | 5.0% | 18.8%
Cc1cc(C(=O)NNC(=O)c2ccc(C(F)(F)F)cc2)no1 | 5.6% | -0.1% | 2.5% | 10.8% | 18.1%
Cc1ccc(C(C)C)c(OCCOCCN2CCNCC2)c1 | . | -1.4% | . | 9.7% | -74.2%
COc1ccccc1CCNC(=O)C(=O)NCC(c1cccs1)S(=O)(=O)c1ccc(C)cc1 (stereo unspecified) | . | . | . | -5.0% | -20.5%
